From ChEMBL document CHEMBL1157539, “Thousands of chemical starting points for antimalarial lead identification” (Nature, 2010)

What follows are compounds tested on Plasmodium falciparum (assay: GSK_TCMDC: Inhibition of Plasmodium falciparum Dd2 in whole red blood cells, using parasite LDH activity as an index of growth. Test compounds present at 2uM).
Assay type: functional
In the case of `Cl.c1ccc2cc(CNCCCN3CCN(CCCNCc4ccc5ccccc5c4)CC3)ccc2c1`, the Inhibition is reported as 65%.
`Nc1c(Cl)cc(C(O)CNCCCCCOCCc2ccc3occc3c2)cc1Cl` (configuration not stated) was tested, and the Inhibition was 74%.
With `Cc1cc2cc(NC(=O)Nc3ccnc4ccccc34)ccc2n1C.Cl` the Inhibition was 33%.
`Cc1cc(NCC(c2ccccc2)c2ccccc2)nc(NCc2ccc(C(F)(F)F)cc2)n1` was tested, and the Inhibition was 79%.

Each compound was assayed on HepG2 (assay: GSK_TCMDC: Percent inhibition of human HepG2 cell line. Test compounds present at 10uM.).
Assay type: functional
`CC(C)NCc1ccc(-c2ccc(CN3CCCC(c4ccccc4)C3)cc2)c(C(=O)NCC2CCCCC2)c1.O=C(O)C(F)(F)F` (configuration not stated) was tested, and the Inhibition was 79%.
With `Cl.O=C(/C=C/c1ccc(Cl)c(Cl)c1)N1CCC(CN2CCC(c3c[nH]c4ncccc34)CC2)CC1` the Inhibition was 38%.
`CC1CN(c2ccnc3ccc(Sc4ccc(Oc5ccccc5)cc4)cc23)CC(C)N1.Cl` (configuration not stated) showed an Inhibition of 33%.
With `Cl.c1ccc2c(Nc3ccc(OCCOCCOc4ccc(Nc5c6ccccc6nc6ccccc56)cc4)cc3)c3ccccc3nc2c1` the Inhibition was 38%.
With `CN=C(NC)c1cccc(NC(=O)C=Cc2ccc(C=CC(=O)Nc3cccc(C(=NC)NC)c3)cc2)c1.Cl` the Inhibition was 21%.
With `Cc1ccc2cc(NC(=O)CCCCCCCON3C(N)=NC(N)=NC34CCCCC4)ccc2n1.O=C(O)C(F)(F)F` the Inhibition was 6%.
For `CCOC(=O)c1ccc(-c2c(C(F)(F)F)noc2-c2cc(CC)c(OC)cc2O)o1`, the Inhibition was 0%.
Work on `COc1ccc(Nc2ncc3c(-c4cccc(NC(=O)Cc5ccncc5)c4)c[nH]c3n2)cc1OC` yielded an Inhibition of 23%.
`Br.COc1ccc(CCCON2C(=N)N=C(N)NC2(C)C)cc1` showed an Inhibition of 61%.
For `CN(c1ccc(NC(=O)Nc2cc(C(F)(F)F)ccc2F)cc1)c1ccnc(NCCN2CCOCC2)n1.O=C(O)C(F)(F)F`, the Inhibition was 67%.
Work on `CS(=O)(=O)Nc1ccc(-c2ccc3ccnc(N)c3c2)cc1.O=C(O)C(F)(F)F` yielded an Inhibition of 31%.
With `O=C(NC1CC1)c1ccc(N2CCC(c3ccccc3)CC2)nc1.O=C(O)C(F)(F)F` the Inhibition was 16%.
Work on `Cl.N#Cc1ccc2c(c1)CCN(CCC1CCC(NC(=O)Nc3ccnc4ccccc34)CC1)C2` (configuration not stated) yielded an Inhibition of 38%.
`COc1cc2nc(NCc3ccc(S(N)(=O)=O)cc3)nc(Nc3ccc(Oc4ccccc4)cc3)c2cc1OC` was tested, and the Inhibition was 14%.
Compound `COc1ccc(CCn2c(C3CCCCC3)nc3oc4ccccc4c(=O)c3c2=O)cc1` has an Inhibition of 12%.
Compound `O=C(Nc1ccc(C(F)(F)F)cc1)c1ccc(NCCCN2CCCCCC2)c([N+](=O)[O-])c1` has an Inhibition of 42%.
In the case of `COc1cccc(CNC[C@@H](O)[C@H](Cc2ccccc2)NC(=O)c2cc(N3CCCC3=O)c3[nH]cc(C(C)C)c3c2)c1`, the Inhibition is reported as 5%.
`COc1cccc(CNC(=O)NC2CCN(c3ccnc(Nc4ccc(F)cc4)n3)C2)c1` (configuration not stated) showed an Inhibition of 20%.
With `COc1cc2nc(Cl)nc(Nc3ccncc3)c2cc1OC.Cl` the Inhibition was 11%.
With `COc1ccc(C(=O)CCC(=O)N(Cc2ccc(-c3ccc(CNCCc4ccc(S(C)(=O)=O)cc4)cn3)cc2)Cc2ccc3c(c2)OCO3)cc1F.O=C(O)C(F)(F)F` the Inhibition was 13%.
In the case of `Cl.N=C(N)c1cc(Cl)cc(NC(=O)Nc2cc(Cl)cc(C(=N)N)c2)c1`, the Inhibition is reported as 4%.
Compound `Nc1nc(N)c2cc(S(=O)(=O)c3ccc4ccccc4c3)ccc2n1` has an Inhibition of 14%.
For `FC(F)(F)c1cccnc1N1CCC(Nc2nc3cc(Cl)ccc3[nH]2)CC1`, the Inhibition was 32%.
Compound `COc1ccc(N(c2nc(-c3cc(Cl)ccc3Cl)cs2)C2CCNC2)cc1.O=C(O)C(F)(F)F` (configuration not stated) has an Inhibition of 21%.
With `Br.Cc1cccc(OCCCCON2C(=N)N=C(N)NC2(C)C)c1C` the Inhibition was 65%.
`CN1CCN(CCCNc2ncc3c(-c4ccc(NC(=O)Nc5cc(C(F)(F)F)ccc5F)c(F)c4)nn(C)c3n2)CC1.O=C(O)C(F)(F)F` gave an Inhibition of 100%.
Compound `c1ccc(CSC2=NNC(c3ccccn3)S2)cc1` (configuration not stated) has an Inhibition of 6%.
With `CN1CCC(c2nc(N)no2)C1.O=C(O)C(=O)O` (configuration not stated) the Inhibition was 15%.
`COc1ccc2cc(-c3nc(-c4c(Cl)cccc4Cl)[nH]c3-c3ccnc(NCCCN4CCN(C)CC4)c3)ccc2c1.O=C(O)C(F)(F)F` was tested, and the Inhibition was 10%.
`O=C(O)C(F)(F)F.OCCC1CCN(Cc2ccc(-c3ccc(-c4nc5ccccc5[nH]4)cc3)cc2)CC1` was tested, and the Inhibition was 35%.
`Clc1ccc(Cc2nc3ccccc3[nH]2)cc1Cl` showed an Inhibition of 5%.
Compound `COc1ccc(Cn2c(SCc3ccc(C)cc3)nc3cc(OC)c(OC)cc3c2=N)cc1Cl` has an Inhibition of 50%.
In the case of `Brc1cc(CNCCCNc2nc3ccccc3[nH]2)sc1Br.Cl`, the Inhibition is reported as 10%.
